KCNQ2 enhance = potentiators of rat KCNQ2 potassium channel. Potassium voltage-gated channel subfamily KQT member 2 (Rattus norvegicus), O88943. CHO-K1 KCNQ2, FluxOR thallium flux fluorescence; hits give high values. B-score at 10 µM. 0.54% of 310,000 active;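 active means fluorescence ratio B-score at least 3 SD of library B-scores, with initial fluorescence B-score within 3 of them, cut at about 5.3 in these data; same plate scores as AID 2156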;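 further: B-score of peak minus minimum over baseline fluorescence ratio after K+ and Tl+ stimulus; positive B-score means potentiation of KCNQ2 with more thallium influx and brighter signal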
Target sequence (O88943 whole entry, looked up): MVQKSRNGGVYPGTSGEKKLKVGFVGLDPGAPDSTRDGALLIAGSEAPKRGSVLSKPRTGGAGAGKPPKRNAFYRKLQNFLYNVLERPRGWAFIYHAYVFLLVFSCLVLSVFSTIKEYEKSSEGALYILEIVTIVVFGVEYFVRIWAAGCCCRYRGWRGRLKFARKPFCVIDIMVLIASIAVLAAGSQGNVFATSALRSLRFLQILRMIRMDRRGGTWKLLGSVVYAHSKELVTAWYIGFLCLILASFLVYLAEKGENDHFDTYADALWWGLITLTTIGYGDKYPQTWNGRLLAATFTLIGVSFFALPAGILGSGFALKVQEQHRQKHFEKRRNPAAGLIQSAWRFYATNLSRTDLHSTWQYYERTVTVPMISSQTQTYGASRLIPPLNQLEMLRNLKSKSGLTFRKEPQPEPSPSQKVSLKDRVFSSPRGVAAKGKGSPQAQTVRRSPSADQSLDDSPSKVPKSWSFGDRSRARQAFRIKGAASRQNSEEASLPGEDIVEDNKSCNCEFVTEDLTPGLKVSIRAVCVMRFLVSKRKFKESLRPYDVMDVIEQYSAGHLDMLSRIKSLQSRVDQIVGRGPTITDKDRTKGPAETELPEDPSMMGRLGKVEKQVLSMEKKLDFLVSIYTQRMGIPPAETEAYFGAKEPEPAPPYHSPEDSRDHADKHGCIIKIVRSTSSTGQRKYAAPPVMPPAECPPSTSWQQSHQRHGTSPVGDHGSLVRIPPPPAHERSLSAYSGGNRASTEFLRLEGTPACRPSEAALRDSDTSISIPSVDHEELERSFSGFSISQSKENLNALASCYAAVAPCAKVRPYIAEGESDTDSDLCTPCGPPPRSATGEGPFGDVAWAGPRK
KCNQ2 block = rat KCNQ2 potassium channel inhibitors, primary screen, cell-based, CHO-K1, FluxOR thallium flux, B-score. B-score at 10 µM. 20 min; hits give low values. 1.1% of 310,000 active. AID 2156, 2009;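 active means fluorescence ratio B-score at most minus 3 library SDs, with starting brightness B-score within 2 library SDs, cut at about -5.5 in these data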
Each line names hits and unclear results; the compound was inactive in the other large screens. A selection: hits, their analogues and other compounds. The true share with any hit is near 1.6%.

Cc1ccc(Sc2c(C=O)c3ccccc3n2C)cc1	none
COc1ccccc1CNC(=O)COC(=O)c1n[nH]c2ccccc12	KCNQ2 block -5.9
CCC(C)n1c(NC(=O)c2ccccc2)c(C#N)c2nc3ccccc3nc21 (centres undefined)	none (no result: KCNQ2 enhance)
Cc1cc(C)cc(NCc2cc3c(cc2[N+](=O)[O-])OCO3)c1	KCNQ2 block -6.23
O=C(CSc1nnc(-c2ccc(Cl)cc2)n1Cc1ccco1)NCc1ccc2c(c1)OCO2	KCNQ2 block -5.9
O=C(Nc1ccccc1Cl)Nc1ccnn1C1CCN(C(=O)CCN2CCCO2)CC1	none (no result: KCNQ2 enhance)
CN(C)c1ccc(-n2cccc2/C=C/[N+](=O)[O-])cc1	none (no result: KCNQ2 enhance)
Cc1ccc(C2=NCCn3c2c2ccc(C(F)(F)F)cc2[n+]3[O-])cc1	none
COc1ccc(CC(=O)Nn2c(-c3ccccc3)nc3ccccc3c2=O)cc1	KCNQ2 enhance 9.9
COC(C/C=C\C(=O)[C@@H](C)OCc1ccccc1)OC	none
CCn1c(CNc2cccc(Cl)c2)nnc1SCC(=O)OC1CCCCC1	none (no result: KCNQ2 enhance)
COc1ccc2ccc3c(c2c1)N=CC1(O3)N(C)c2ccccc2C1(C)C (centres undefined)	KCNQ2 block -8.2
CCc1cc(C(=O)O)c(NC(=O)c2cc(OC)c(OC)c(OC)c2)s1	none
CC(C)(C)N(Cc1ccccc1)C(=O)COc1cccnc1[N+](=O)[O-]	none (no result: KCNQ2 enhance)
CCCCN(C(=O)C1CC(=O)N(CCc2ccc(OC)c(OC)c2)C1)c1c(N)n(CCCC)c(=O)[nH]c1=O (centres undefined)	none (no result: KCNQ2 enhance)
Cc1ccc(C)c(OCc2cc(C(=O)N3CC[C@@H]4CCCC[C@H]4C3)no2)c1	KCNQ2 block -6.5
CCCCSc1nnc(CSc2ncccn2)n1C	none
CCOC(=O)c1c(C)[nH]c(C(=O)OCC(=O)NC2(C#N)CCCCC2)c1C	none (no result: KCNQ2 enhance)
COc1ccc([N+](=O)[O-])cc1NC(=O)CSCc1ccccc1C	none
O=c1c(/C=N/N2CCOCC2)c(C(F)(F)F)[nH]n1-c1ccccc1	none (no result: KCNQ2 enhance)
O=C(COc1ccc(Cc2ccccc2)cc1)c1ccc(F)cc1	KCNQ2 enhance 6.7
C=CCNC(=O)N1CCC(n2nccc2NC(=O)CCCc2ccccc2)CC1	none (no result: KCNQ2 enhance)
Cc1onc(-c2ccccc2)c1C(=O)Nc1ccncc1	none
O=C(Nc1ccc(F)cc1F)c1cccn1-c1ncc(C(F)(F)F)cc1Cl	none (no result: KCNQ2 enhance)
O=C(Cn1cncn1)N/N=C/c1cccnc1	none
CCC1(CC)C(=O)C2=C3C1[C@H](C(=O)OC)CC(C(=O)OC)C[C@H]3n1c(=O)n(C)c(=O)n1[C@H]2C (some centres undefined)	KCNQ2 block -7.5
COC(=O)/C(=C(O)\C=C\c1ccccc1[N+](=O)[O-])c1nc2ccccc2[nH]1	none
S=C(NCCc1ccccc1)Nc1nccs1	none (no result: KCNQ2 enhance)
CN1CCN(C(=O)c2ccccc2NC(=O)c2ccccc2)CC1	none (no result: KCNQ2 enhance)
COc1ccc(/C=C2\N=C(c3ccc(C)cc3)OC2=O)cc1	none (no result: KCNQ2 enhance)
COCC(=O)Oc1c(Sc2ccccc2[N+](=O)[O-])c(C)nn1C(C)(C)C	none (no result: KCNQ2 enhance)
COc1ccc(C(CNC(=O)COc2ccc(Cl)c(C)c2)N2CCCCC2)cc1 (centres undefined)	KCNQ2 block -5.9
CCOc1ccc(S(=O)(=O)N2CCCCC2)cc1NC(=O)C1CSC2(C)CCC(=O)N12 (centres undefined)	none (no result: KCNQ2 enhance)
CC(=O)c1cccc(NC(=O)CCn2c(=S)oc3ccccc32)c1	none
COc1ccc(CCC(=O)NCc2ccc3c(c2)OCO3)cc1	none
COc1ccc(C(=O)NN/C(C)=C/C(=O)c2ccccc2)cc1	none
N#C/C(=C\Nc1ccc(Cl)cc1)S(=O)(=O)c1ccccn1	none
CCOC(=O)N1CCN(C(=O)c2ccc3c(c2)N=C(CC)c2cc(C)ccc2S3)CC1	none (no result: KCNQ2 enhance)
O=[N+]([O-])c1ccc(C2(O)CN(c3ccccc3)C3=[N+]2CCS3)cc1 (centres undefined)	KCNQ2 block -6.52
O=C1CC(c2ccc(Br)cc2)NC(c2ccc(Br)cc2)C1c1ccccc1 (centres undefined)	KCNQ2 block -5.7
O=C(NC(=S)Nc1nc(-c2ccc(Br)cc2)cs1)c1ccco1	none
O=C(NCc1ccco1)c1ccc(Cn2c(=O)c3ccccc3n(Cc3ccc(Cl)cc3)c2=O)cc1	KCNQ2 block -6.5
CCc1ccc(NC(=O)Cn2nc(C)n3cccc3c2=O)cc1	none
COc1ccc(C(C(=O)NC(C)(C)C)N(CCc2ccc(OC)c(OC)c2)C(=O)CCC(=O)Nc2cc(C)on2)cc1 (centres undefined)	none
COc1cc(-c2nnc(SCc3ccccc3Cl)o2)cc(OC)c1OC	KCNQ2 block -6.83
O=C(COc1ccc(Br)cc1)N1CCC(c2ccccc2)C1 (centres undefined)	KCNQ2 block -5.6
Cc1cccc(C)c1NC(=O)Nc1ccc(S(N)(=O)=O)cc1	none

Screening results from PubChem.
